Reference: the supplement of paper PMC7156485

How the values were obtained:
Conditions in all cases: concentration: 10 µM; 24 h
HCC1569 [1] = experiment: cell number relative to DMSO (% of DMSO); higher = more cells (less growth inhibition / toxicity)
In short: (§1)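 Compounds were applied at 10 µM for 24 h at 37 °C, in triplicate, to HCC1569 and TDF cells. The cells were then fixed and stained for H1.0, and nuclei were counterstained with DAPI. Nuclear H1.0 intensity or cell number is reported relative to the plate control as a percent, taking the median of replicates. Smoothing for positional effects was applied to HCC1569 values only.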

TDF [2] = experiment: as above
In short: as §1

TDF [3] = experiment: H1.0 immunofluorescence intensity relative to DMSO (% of DMSO); higher = stronger H1.0 induction, active = 120 or more
In short: as §1

HCC1569 [4] = experiment: H1.0 immunofluorescence intensity relative to DMSO (% of DMSO); higher = stronger H1.0 induction, active = 140 or more
In short: as §1
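Wherever H1.0 immunofluorescence intensity relative to DMSO is given: TDF is a line of transformed human dermal fibroblasts of mesenchymal origin.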
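Wherever cell number relative to DMSO is given: TDF denotes transformed human dermal fibroblasts of mesenchymal origin.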

Row | Structure (SMILES) | cell number (HCC1569 [1]) | cell number (TDF [2]) | H1.0 immunofluorescence intensity (TDF [3]) | H1.0 immunofluorescence intensity (HCC1569 [4])
1 | CC(C)C1NC(=O)C(CCCCN)NC(=O)C(Cc2c[nH]c3ccccc23)NC(=O)C(Cc2ccc(O)cc2)NC(=O)C(C)N(C)C(=O)C(Cc2ccccc2)NC1=O (configuration not stated) [Seglitide] | 89.8 | 98.2 | 102 (inactive) | 152 (active)
2 | O=c1cc(-c2ccc(O)cc2)oc2cc(OC3OC(CO)C(O)C(O)C3O)c(C3OC(CO)C(O)C(O)C3O)c(O)c12 (configuration not stated) [Saponarin] | 98.8 | 89.5 | 108 (inactive) | 94.4 (inactive)
3 | Br.Br.N=C(N)SCCc1cccc(CCSC(=N)N)c1 [1,3-PBIT dihydrobromide] | 117 | 113 | 97.4 (inactive) | 98.4 (inactive)
4 | CCN(CC)CCCCN1c2ccccc2Oc2ccc(Cl)cc21.Cl | 88.8 | 86.3 | 110 (inactive) | 159 (active)
5 | Clc1cccc(CNC2=Nc3ccccc3NC23CCNCC3)c1 | 99 | 89.6 | 106 (inactive) | 124 (inactive)
6 | OCC1OC(O)C(Cl)C(O)C1O [2-Chloro-2-deoxy-D-glucose] | 104 | 101 | 101 (inactive) | 92 (inactive)
7 | CCc1cc(Cl)c(OC)c(C(=O)NCC2CCCN2CC)c1O.Cl (stereo not drawn) [S-(-)-Eticlopride hydrochloride] | 102 | 110 | 103 (inactive) | 97.8 (inactive)
8 | c1ccc(-c2[nH]ncc2-c2ccnc3ccccc23)nc1 | 98 | 107 | 94.8 (inactive) | 102 (inactive)
